Data reported in PubChem BioAssay AID1159580 (chemical genetic matrix, 2015).
Values joined by “and” are separate entries in the source; they are usually repeats but may differ in a detail not shown here. Equal values may be shown once. Among all 5,500 compounds or so, about 2,000 (36%) were called active. Another 18% or so got no clear call; they are omitted. No stated cut-off is given here; in the data, active means normalized growth mostly below about 0.91 (no sharp cut-off); inconclusive means no clear call, values can overlap the other calls; inactive means mostly above about 0.92. Some of the results follow.

Experiment: chemical genetic growth profiling, strain panel (AID 1159580);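 further: tested at 20 µM; growth read once vehicle control cultures reached saturation at 30 °C; 1 = growth at the plate median or of vehicle wells; lower values mean less growth of the strain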
Details: S. cerevisiae deletion strains, growth OD

Measured: normalized growth

O=C(O)c1cccnc1
inactive: locus YAL013W, strain DEP1, hits give low values 0.987 | locus YAL021C, strain ccr4, hits give low values 1 | locus YAL026C, strain drs2, hits give low values 0.993 | locus YAL030W, strain snc1, hits give low values 0.994 | locus YBL061C, strain skt5, hits give low values 1.02 | locus YBR009C, strain hhf1, hits give low values 1.01 | locus YBR021W, strain FUR4, hits give low values 1.02 | locus YBR023C, strain chs3, hits give low values 1.01 | locus YBR171W, strain sec66, hits give low values 0.997 | locus YBR229C, strain ROT2, hits give low values 0.96 | locus YBR231C, strain swc5, hits give low values 0.996 | locus YBR279W, strain paf1, hits give low values 1 | locus YCL011C, strain gbp2, hits give low values 0.984 | locus YCL016C, strain dcc1, hits give low values 1.03 | locus YCL029C, strain bik1, hits give low values 1.01 | locus YCL061C, strain MRC1, hits give low values 1 | locus YCL069W, strain vba3, hits give low values 0.976 | locus YCR088W, strain abp1, hits give low values 0.992 | locus YDL005C, strain med2, hits give low values 0.98 | locus YDL035C, strain GPR1, hits give low values 0.968 | locus YDL040C, strain nat1, hits give low values 0.987 | locus YDL074C, strain BRE1, hits give low values 1.02 | locus YDL101C, strain DUN1, hits give low values 1.01 | locus YDL134C, strain PPH21, hits give low values 0.984 | locus YDL185W, strain tfp1, hits give low values 1.01 | locus YDL192W, strain arf1, hits give low values 1 | locus YDR001C, strain nth1, hits give low values 0.992 | locus YDR069C, strain doa4, hits give low values 1.01 | locus YDR101C, strain arx1, hits give low values 1.02 | locus YDR137W, strain rgp1, hits give low values 1.05 | locus YDR150W, strain NUM1, hits give low values 0.983 | locus YDR159W, strain sac3, hits give low values 0.977 | locus YDR162C, strain NBP2, hits give low values 0.985 | locus YDR195W, strain ref2 1.01 | locus YDR297W, strain sur2, hits give low values 0.996 | locus YDR318W, strain mcm21, hits give low values 1.04 | locus YDR334W, strain swr1, hits give low values 0.971 | locus YDR335W, strain msn5, hits give low values 0.993 | locus YDR388W, hits give low values 1 | locus YDR392W, strain spt3, hits give low values 0.973 | locus YDR502C, strain sam2, hits give low values 1 | locus YEL003W, strain gim4, hits give low values 0.985 | locus YEL037C, strain rad23, hits give low values 0.977 | locus YEL061C, strain CIN8 (second series), hits give low values 0.98 | locus YEL061C, strain CIN8, hits give low values 0.989 | locus YER015W, strain faa2, hits give low values 0.998 | locus YER016W, strain bim1, hits give low values 0.992 | locus YER110C, hits give low values 0.985 | locus YER111C, strain swi4, hits give low values 0.999 | locus YER155C, strain BEM2 (second series), hits give low values 0.995 | locus YER155C, strain BEM2, hits give low values 1.02 | locus YER167W, strain BCK2, hits give low values 0.982 | locus YFR010W, strain ubp6, hits give low values 0.995 | locus YGL078C, strain dbp3, hits give low values 1 | locus YGL086W, strain mad1, hits give low values 1.02 | locus YGL167C, strain pmr1, hits give low values 1.01 | locus YGL173C, strain kem1, hits give low values 1.01 | locus YGL227W, strain vid30, hits give low values 0.987 | locus YGL240W, strain doc1, hits give low values 1.01 | locus YGL248W, strain PDE1, hits give low values 0.983 | locus YGL253W, strain hxk2, hits give low values 0.987 | locus YGR078C, strain PAC10, hits give low values 1.04 | locus YGR135W, strain pre9, hits give low values 1.05 | locus YGR229C, strain SMI1, hits give low values 1.03 | locus YGR252W, strain gcn5, hits give low values 0.919 | locus YHR013C, strain ard1, hits give low values 1.04 | locus YHR027C, strain rpn1, hits give low values 1.01 | locus YHR030C, strain SLT2, hits give low values 0.997 and 1 | locus YHR079C, strain IRE1 (second series), hits give low values 1.01 | locus YHR079C, strain IRE1, hits give low values 1.03 | locus YHR094C, strain hxt1, hits give low values 0.999 | locus YHR129C, strain ARP1, hits give low values 1.01 | locus YHR142W, strain chs7, hits give low values 1.01 | locus YHR200W, strain rpn10, hits give low values 1.02 | locus YIL066C, strain RNR3, hits give low values 0.982 | locus YIL073C, strain SPO22, hits give low values 1.01 | locus YIL125W, strain kgd1, hits give low values 0.984 | locus YIR030C, strain dcg1, hits give low values 0.996 | locus YJL092W, strain hpr5, hits give low values 0.978 | locus YJL095W, strain BCK1 (second series), hits give low values 1 | locus YJL095W, strain BCK1, hits give low values 1.05 and 0.999 | locus YJL115W, strain asf1, hits give low values 0.973 | locus YJL129C, strain trk1, hits give low values 0.949 | locus YJL134W, strain LCB3, hits give low values 0.991 | locus YJL154C, strain vps35, hits give low values 0.977 | locus YJL164C, strain tpk1, hits give low values 1.02 | locus YJL166W, strain qcr8, hits give low values 0.988 | locus YJL168C, strain set2, hits give low values 1 | locus YJL187C, strain SWE1 (second series), hits give low values 0.996 | locus YJL187C, strain SWE1, hits give low values 0.99 | locus YJR043C, strain POL32, hits give low values 1.05 | locus YJR066W, strain TOR1, hits give low values 0.971
